Results on 40 molecules are retold here after PubChem BioAssay (Tox21).

Inconclusive results are not listed. Active and inactive are the calls of the source. Calls follow the shape of the dose curve; as a rule, active = well fitted inhibition curve with a large enough effect in the signal ratio in the repeat runs (not every such curve was filed as active); inconclusive = weak or mixed curves, or effect the other way; inactive = no such curve, though single readings can be large or run the other way; the % refers to the signal ratio. Residues, ends and D or L forms follow the SMILES beside them.

Sequence of Peroxisome proliferator-activated receptor delta (Homo sapiens) (Q03181 whole entry, looked up): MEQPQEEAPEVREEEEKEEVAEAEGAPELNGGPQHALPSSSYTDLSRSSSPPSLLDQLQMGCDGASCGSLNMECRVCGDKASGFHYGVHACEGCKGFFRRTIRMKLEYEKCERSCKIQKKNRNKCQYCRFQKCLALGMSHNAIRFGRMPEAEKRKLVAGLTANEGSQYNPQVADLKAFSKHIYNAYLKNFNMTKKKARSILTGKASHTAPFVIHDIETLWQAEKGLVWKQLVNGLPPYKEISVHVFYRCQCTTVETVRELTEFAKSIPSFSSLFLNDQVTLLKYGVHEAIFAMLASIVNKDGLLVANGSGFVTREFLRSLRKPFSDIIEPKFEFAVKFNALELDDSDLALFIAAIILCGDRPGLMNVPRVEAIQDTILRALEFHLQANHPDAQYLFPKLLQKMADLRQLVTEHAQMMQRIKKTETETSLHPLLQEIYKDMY

The assay deals with Peroxisome proliferator-activated receptor delta (Homo sapiens) (UniProt Q03181). Nature of the assay: qHTS assay to identify small molecule antagonists of the peroxisome proliferator-activated receptor delta (PPARd) signaling pathway (AID 743215).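 Also: cells stimulated with agonist L165041 at 300 nM final during compound exposure.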 The following applies: HEK293H PPARd-UAS-bla, beta-lactamase FRET ratio, antagonist, 17 h; series mostly up to 62 µM. The source says:
U.S. Tox21 Program National Center for Advancing Translational Sciences [NCATS] NIH Chemical Genomics Center [NCGC] U.S. Environmental Protection Agency [EPA] National Institutes of Environmental Health Sciences [NIEHS] National Toxicology Program [NTP] U.S. Food and Drug Administration [FDA] Tox21 Assay Overview: The peroxisome proliferator-activated receptors (PPARs) are lipid-activated transcription factors of the nuclear receptor superfamily with three distinct subtypes namely PPAR alpha, PPAR delta (PPARd) and PPAR gamma. All these subtypes heterodimerizes with Retinoid X receptor (RXR) and have different physiological functions. […] To identify the compounds that inhibit PPAR-delta signaling, GeneBLAzer PPAR delta UAS-bla HEK293H cell line (Invitrogen, Carlsbad, CA, USA) containing a beta-lactamase reporter gene under the control of an Upstream Activator Sequence (UAS) was used to screen the Tox21 compound library.
Tox21 Assay Protocol Summary: PPARd-bla cells were dispensed at 3000 cells/5uL/well in 1536-well black wall/clear bottom plates using a Multidrop Combi (Thermo Fisher Scientific, Waltham, MA) dispenser. After the assay plates were incubated at 37 C and 5% CO2 for 5 h, 23 nL of compounds dissolved in DMSO, positive controls or DMSO only was transferred to the assay plate by a Pintool station (Kalypsys, San Diego, CA), followed by addition of 1ul L165041 (300 nM, final concentration in the wells). The assay plates were incubated at 37 C for 17 h, and then 1 uL of LiveBLAzerTM B/G FRET substrate was added using a Bioraptr Flying Reagent Dispenser (FRD) workstation (Beckman Coulter, Indianapolis, IN, USA). The assay plates were incubated at room temperature for 2 h and fluorescence intensity was measured by an Envision plate reader (PerkinElmer, Shelton, CT).
In general terms: In qHTS, concentration-response curves come from the screen itself.
Consider `OCCc1ccccc1`, for which the outcome was inactive.
Under `CC(C)(Oc1ccc(C2CC2(Cl)Cl)cc1)C(=O)O` (stereo not given) stands “inactive”; under `COc1ccc2[nH]cc(CCNC(C)=O)c2c1`, “inactive”; under `O=C(O)CCC(=O)O`, “inactive”.
With `CC(O)C(=O)O` (stereo not given), the outcome was inactive.
Consider `O=C(O)CS`, for which the result was inactive.
As for `Cn1cc[nH]c1=S`, the entry is “inactive”; as for `NC(=O)c1ccccc1O`, “inactive”; as for `Nc1ccc(S(=O)(=O)Nc2nccs2)cc1`, “inactive”.
As for `CC(O)CO` (stereo not given), the entry is “inactive”.
Under `Cc1cc(=O)[nH]c(=S)[nH]1` stands “inactive”; under `O=c1cc[nH]c(=S)[nH]1`, “inactive”.
As to `CC(C)[C@@H]1CC[C@@H](C)C[C@H]1O`, the result was inactive.
`c1ccc2[nH]ccc2c1`: the outcome was inactive.
Under `CCOc1ccc(NC(=O)CC(C)O)cc1` (stereo not given) stands “inactive”; under `O=C(O)c1cc(N=Nc2ccc(S(=O)(=O)Nc3ccccn3)cc2)ccc1O`, “inactive”; under `O=C(c1ccccc1)C(O)c1ccccc1` (stereo not given), “inactive”.
Under `COC(=O)[C@H](Cc1ccccc1)NC(=O)[C@@H](N)CC(=O)O` (H-Asp-Phe-OMe) stands “inactive”; under `CCCCC(CC)COC(=O)/C=C/c1ccc(OC)cc1` (stereo not given), “inactive”.
Regarding `Nc1ccc(S(=O)(=O)c2ccc(N)cc2)cc1`, the result was inactive.
Regarding `OC(Cn1cncn1)(Cn1cncn1)c1ccc(F)cc1F`, the result was inactive.
Under `C1N2CN3CN1CN(C2)C3` stands “inactive”; under `Cc1ccc(S(=O)(=O)NC(=O)NN2CCCCCC2)cc1`, “inactive”; under `Cc1noc(NS(=O)(=O)c2ccc(N)cc2)c1C`, “inactive”.
As for `NC(=O)c1cnccn1`, the entry is “inactive”.
Under `Cc1cn([C@H]2C[C@H](N=[N+]=[N-])[C@@H](CO)O2)c(=O)[nH]c1=O` stands “inactive”; under `CC(=O)NS(=O)(=O)c1ccc(N)cc1`, “inactive”; under `NC(N)=O`, “inactive”.
In the case of `Nc1ccc(O)c(C(=O)O)c1`, the outcome was inactive.
Under `CC(=O)OCC(COC(C)=O)OC(C)=O` stands “inactive”.
Under `NC(=O)NC1NC(=O)NC1=O` (stereo not given) stands “inactive”; under `Cc1ccccc1C(OCCN(C)C)c1ccccc1` (stereo not given), “inactive”; under `Nc1ccc(C(=O)O)cc1`, “inactive”.
Take `Cc1ccc(C)c(OCCCC(C)(C)C(=O)O)c1`: the outcome was inactive.
Consider `CCCN(CCC)S(=O)(=O)c1ccc(C(=O)O)cc1`, for which the result was inactive.
For `CC1(C)[C@@H]2CC[C@@]1(C)C(=O)C2`, the result was inactive.
Regarding `CCCCOC(=O)CC(CC(=O)OCCCC)(OC(C)=O)C(=O)OCCCC`, the result was inactive.
As for `Cc1ccc(O)cc1`, the entry is “inactive”.
Under `O=C(O)/C=C\C(=O)O` stands “inactive”; under `CCCC(O)C(CC)CO` (stereo not given), “inactive”.
